High-throughput results deposited in PubChem BioAssay by National Center for Advancing Translational Sciences (NCATS).
TCR act = activators of T cell receptors. primary human leukocytes, anti-CD3, IL-2 HTRF, 48 h. Potency, µM (doses to about 9.22 µM), inactives show top-dose activation of IL-2 secretion, most hits filed as activators. 330,000 tested, under 10 active; active means well fitted activation curve with a large enough effect; inconclusive means small, poorly fitted or top-dose-only effect, or another doubt; inactive means no such curve, though single readings can be large or run the other way; further: % of control where 0% means no effect
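IL-2 produced over 48 hr by a-CD3 bead-stimulated primary human leukocytes exposed to compounds was detected with a homogeneous time-resolved FRET immunoassay, 665nm acceptor signal after 320nm excitation.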
gsp ag = activates gsp, the McCune-Albright syndrome mutation. gsp mutant cells, cAMP HTRF, 30 min. Potency, µM (doses to about 76.9 µM), without a hit: at the highest dose activation (cAMP increase), hits mostly activators. actives 0.13% (n = 340,000); active means well fitted activation curve with a large enough effect; inconclusive means small, poorly fitted or top-dose-only effect, or another doubt; inactive means no such curve, though single readings can be large or run the other way; cell line not stated here;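 further: phosphodiesterase inhibitor Ro 20-1724 added with compounds to block cAMP breakdown; potency means the concentration at half of the fitted maximal effect; nearly all actives have a fitted effect of over 60% in size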
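Cells in DMEM/10% FBS with G418 were pretreated with compounds in DMSO plus […] (300 uM stock) for 30 min at 37C. cAMP was measured by HTRF (cAMP-d2 plus anti-cAMP antibody-K) after 30 min at room temperature.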
gsp antag = antagonists of gsp mutant (McCune-Albright syndrome); actives 0.4% (n = 340,000); AID 624288; Potency, µM (top dose mostly 76.9 µM), for the others: at the top dose activity change, negative = inhibition, usual class: inhibitors; gsp-mutant cells, cAMP HTRF, 30 min; calls by dose curve; cell line not stated here;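 further: intracellular cAMP measured with PDE inhibitor Ro 20-1724 present during compound exposure; potency means the concentration at half of the fitted maximal effect; on the % scale 0 is the no-effect control and ±100 the full control effect; nearly all actives have a fitted effect of over 65% in size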
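G418-selected cells were plated in DMEM/10% FBS for 16-24 h at 37C, then treated with compounds plus the PDE inhibitor […] (300 uM solution added) for 30 min at 37C. Intracellular cAMP was measured by HTRF after 30 min lysis at room temperature.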
TSHR antag = antagonists of human thyroid stimulating hormone receptor | P16473 | TSHR-expressing cells, TSH-stimulated cAMP HTRF, 2 h; stronger effect = lower value | activity change, negative = inhibition, % at 11.5 µM | actives 0.2% (n = 330,000) | AID 504810;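 active means activity change below a set negative limit, meaning inhibition stronger than a set level, cut at about -70% in these data; inconclusive means activity change between two set negative limits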; further: on the % scale 0 is the no-effect control and ±100 the full control effect
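Cell-based HTRF cAMP assay; TSHR cells + compound, TSH EC80 (4nM final), 2 h, 37 deg C. Lysis with anti-cAMP cryptate and cAMP-d2, 30 min RT, read 665/620 nm.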
Pin1 inh = blocks the human prolyl isomerase Pin1. Q13526. Pin1 FP peptide displacement, HiFluor488, 10 min. Potency, µM (series often up to 115 µM), for the others: top-dose activity, negative = inhibition, hits mostly inhibitors. actives 0.009% (n = 390,000). AID 504891; active means well fitted inhibition curve with a large enough effect in the polarisation, with a control signal flat, not every such curve was filed as active; inconclusive means small, poorly fitted or top-dose-only effect, or effect the other way, or a change in a side signal; inactive means no such curve, though single readings can be large or run the other way; the % refers to the polarisation; further: potency means the concentration at half of the fitted maximal effect; on the % scale 0 is the no-effect control and ±100 the full control effect
Target sequence (Q13526 whole entry, looked up): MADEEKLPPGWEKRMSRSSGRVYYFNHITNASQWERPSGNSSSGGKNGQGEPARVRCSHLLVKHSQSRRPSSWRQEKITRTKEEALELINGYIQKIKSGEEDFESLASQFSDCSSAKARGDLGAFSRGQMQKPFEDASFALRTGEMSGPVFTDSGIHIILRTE
* marks the source's active call; other numbers are inactive results; ? = inconclusive; . = no result shown; ! = not active in a repeat; [ ] = remark or other dose. Shown are actives, neighbours in structure and some others; about 0.63% of the full set was active somewhere.

SMILES	TCR act	gsp ag	gsp antag	TSHR antag	Pin1 inh
O=C(Nc1ccc(Cl)c(Cl)c1)c1cccc(S(=O)(=O)NCc2cccnc2)c1	-5%[46.1 µM]	7%[15.4 µM]	28µM*	-43	?
Cc1ccc2c(COC(=O)c3ccc(NC(=O)CC#N)cc3)cc(=O)oc2c1C	-1%	-1%[15.4 µM]	-7%	-6	31%
CCc1cc2c(-c3ccccc3)cc(=O)oc2c2c1OCN(Cc1ccc(F)cc1)C2	.	.	.	.	-6%
COc1ccc(NC(=O)N2CCN(c3cccc(C(F)(F)F)c3)CC2)cc1OC	1%	-56%	-10%	7	-1%
Cc1cc(C)n(CCn2nc(C)cc2C)n1	-14%	-9%	10%	9	-2%
Cc1cc(N=NC(=O)c2ccccc2O)c2ccccc2c1O	-1%	-32%	?	-72*	-2%
O=C(Nc1nc(-c2ccccc2)cs1)c1ccc(N2CCOCC2)c([N+](=O)[O-])c1	2%[46.1 µM]	-5%[15.4 µM]	32µM*	-101*	-10%
CN1c2ccccc2C(O)=C(C(=S)Nc2ccccc2)S1(=O)=O	-7%	4%	?	-8	?
Cc1ccccc1NC(=S)NNC(=O)c1csc2c1CCC(C)C2 (centres undefined)	3%	1%	-22%	-2	-9%
CC(=O)Oc1ccc(C(=O)Nc2ccccc2NC(=O)c2ccc(OC(C)=O)cc2)cc1	7%	-2%	25µM*	-8	2%
Cc1ccc(NC(=O)CSCC(=O)NCCc2ccccc2)cc1	2%	1%[15.4 µM]	-7%	18	-3%
COc1ccc(C(=O)NCC(=O)N=Nc2c(O)n(Cc3ccccc3)c3ccccc23)cc1OC	4%[46.1 µM]	10%[15.4 µM]	11µM*	0	-2%
CC(C)(C)c1ccc(-n2nc(C#N)c(Cl)cc2=O)cc1	-3%	5%	8%	-80*	?
O=C1CCC(=O)N1c1cccc(-c2nc3ccccc3o2)c1	0%	5%	9%	7	2%
Cc1cccc(N2CCN(C(=O)C3CCN(c4ncnc5c4nc4n5CCCCC4)CC3)CC2C)c1 (centres undefined)	-1%	26%	40µM*	-28	3%
Cc1ccc(C(=O)N2CCC3(CC2)Oc2ccc(F)cc2C(=O)C32CC(c3cccnc3)=NO2)s1 (centres undefined)	-3%	.	35µM*	1	8%
Cc1ccc(NC(=O)c2nc(S(=O)(=O)Cc3ccccc3)ncc2Cl)cc1	2%	0%[15.4 µM]	-12%	?	1%
N#Cc1cc2c(=O)n3ccccc3nc2n(CCCN2CCOCC2)c1=O	.	35µM*	21%	12	-9%
COC(=O)c1ccc(CNC(=O)COC(=O)c2cc(Cl)nc(Cl)c2)cc1	-8%	-3%[15.4 µM]	-7%	-17	-2%
Cn1c(Cn2c(=O)sc3ccccc32)nnc1SCC(=O)NCc1ccccc1	-12%[46.1 µM]	?	2%	-5	-2%
Cc1ccc(-c2c[n+](CC(=O)Nc3nc(-c4ccc(F)cc4)cs3)c3n2CCC3)cc1	-1%[46.1 µM]	-76%	9%	4	-8%
CCCCNc1c(-c2ccc(OC)c(SC3CCCCC3)c2)nc2ccc(C)cn12	-3%	?	32µM*	-36	?
S=C(NCc1ccco1)N1CCN(C(c2ccccc2)c2ccccc2)CC1	2%	0%	-4%	7	15%
CCOC(=O)C1=C(C)NC(C)=C(C(=O)OCC)C1C(=O)OCC(=O)N1c2ccccc2CC1C (centres undefined)	2%	-18%	11µM*!	2	-2%
CCC(=O)N1CCN(c2ccnc3cc(Cl)ccc23)CC1	1%	-31%[15.4 µM]	-4%	-3	7%
SMILES	TCR act	gsp ag	gsp antag	TSHR antag	Pin1 inh
O=C(Nc1ccc(-c2cn3ccsc3n2)cc1)C1COc2ccccc2O1 (centres undefined)	-12%	-29%	40µM*	-14	6%
Cc1cccc(CC(=O)N2CCN(C(=O)c3ccco3)CC2)c1	-9%	-4%	12%	-15	-11%
O=S(=O)(Nc1cccc(-n2cnnn2)c1)c1ccccc1C(F)(F)F	1%	?	-17%	-136*	-9%
O=C(Nc1cccc(Cl)c1)c1cc(N=Nc2ccc([N+](=O)[O-])cc2Cl)ccc1O	8%	-21%	-20%	-98*	0%
O=C(O)C1=NOC(CNC(=O)c2ccccc2Cl)C1 (centres undefined)	-8%	1%[15.4 µM]	5%	-3	19%
Cc1cc2nc3ccc(=[N+](C)C)cc-3sc2cc1N	25%	-45%	?	-108*	?
CC(=O)N1c2ccc(S(=O)(=O)N3CCC(C(=O)NCc4ccc(Cl)cc4)CC3)cc2CC1C (centres undefined)	7%	1%	?	5	8%
CS(=O)(=O)c1ncc(Cl)c(C(=O)Nc2ccc(OC(F)F)cc2)n1	-3%	-2%	-21%	-74*	1%
CC(C)(C)OC(=O)NCCc1nnc(S(=O)(=O)Cc2ccc(Cl)cc2Cl)o1	2%	2%	3%	-78*	4%
CCS(=O)(=O)c1ncc(Cl)c(C(=O)Nc2ccc(S(=O)(=O)N(C)c3ccccc3)cc2)n1	-5%	14%[15.4 µM]	2%	-92*	48%
CCCn1c(N)c(C(=O)COC(=O)c2c(C)noc2C)c(=O)n(C)c1=O	-16%	5µM*	8%	46	-6%
Cc1n[nH]c(C)c1S(=O)(=O)N1CCCC(C(=O)N2CCN(c3ccc(Cl)cc3)CC2)C1 (centres undefined)	0%	-45%	35µM*	-43	?
Cc1cccc(C)c1OCCCn1ccnc1	.	-27%	1%	-130*	-13%
COc1cccc2cc(C(C)N(CCCN3CCOCC3)C(=S)Nc3ccc(C)c(C)c3)oc12 (centres undefined)	5%	0%[15.4 µM]	-17%	-5	1%
CCOC(=O)C1CCN(S(=O)(=O)c2csc(C(N)=O)c2)CC1	-2%	13%	9%	15	-3%
CN(C)c1ccc(/C(=N\O)C(F)(F)F)cc1	.	-19%	40µM*	25	-3%
CCSc1nnc(NC(=O)C(CC)(C(F)(F)F)C(F)(F)F)s1	1%	2%	?	-13	-2%
O=C(Nc1cccc(Cl)c1)Nc1cc(S(=O)(=O)N2CCCCC2)ccc1Cl	-11%[46.1 µM]	13%	25µM*	-29	12%
CC(=O)c1ccc(N(C)C)cc1	-1%	-76%	-11%	-6	0%
